Counter-ions that a name gives are not always drawn. The full ranking holds about 2,800 compounds; the median of “cell viability relative to vehicle” is about 0.98, and the lowest 2% start at about 0.45. Shown is part of a subset that was picked to be rich in the lowest values.

The test deals with NCI-H2228 alectinib-DTP. Briefly: cell viability relative to vehicle (fraction of vehicle); NCI-H2228 is an ALK-positive lung cancer line and DTP means drug-tolerant persister; higher = less growth inhibition. The conditions noted are these: 100 nM; treatment time 6 days. The method in brief:
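Drug-tolerant persister NCI-H2228 cells, produced by 13 days in 1000 nM of a targeted drug, and their parental counterparts were seeded into 384-well plates and, the following day, given the 3114-agent TargetMol anti-cancer compound library at 100 nM or DMSO vehicle. After 6 days, the CellTiter-Glo 3D Cell Viability Assay was used to read ATP. Each entry reports viability compared with vehicle-treated cells.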
In turn, `CC(C)[C@]12O[C@H]1[C@@H]1O[C@]13[C@]1(O[C@H]1C[C@H]1C4=C(CC[C@@]13C)C(=O)OC4)[C@@H]2O` [Triptolide] showed a cell viability of 0.133.

As to `CCCC(C)(C)c1ccc2c(c1)OC(C)(C)[C@@H]1CC=C(C)C[C@@H]21`, the cell viability was 0.862.

With `Cc1ccc(/N=C/N(C)/C=N/c2ccc(C)cc2C)c(C)c1` [Amitraz], the cell viability is 0.902.

The compound `COc1ccc2c(c[n+](C)c3c4cc5c(cc4ccc23)OCO5)c1OC` [Chelerythrine] came in with a cell viability of 1.03.

The compound `COc1ccc2c(c[n+](C)c3c4cc5c(cc4ccc23)OCO5)c1OC` [Chelerythrine chloride] showed a cell viability of 1.04.

`CC(=O)O[C@H]1C(=O)[C@@]2(C)[C@H]([C@H](OC(=O)c3ccccc3)[C@]3(O)C[C@H](O)C(C)=C1C3(C)C)[C@]1(OC(C)=O)CO[C@@H]1C[C@@H]2O` [Baccatin III] came in with a cell viability of 1.

In turn, `C/C(=C\c1csc(C)n1)[C@@H]1C[C@@H]2O[C@@H]2CCC[C@H](C)[C@H](O)[C@@H](C)C(=O)C(C)(C)[C@@H](O)CC(=O)O1` [Epothilone A] registered a cell viability of 0.529.

Compound `C/C(=C\c1csc(C)n1)[C@@H]1C[C@@H]2O[C@]2(C)CCC[C@H](C)[C@H](O)[C@@H](C)C(=O)C(C)(C)[C@@H](O)CC(=O)O1` [Epothilone B] came in with a cell viability of 0.433.

With `C[C@@H]1C(=O)O[C@H]2[C@H](O)[C@@]34O[C@@H]5OC(=O)[C@H](O)[C@@]56[C@H](C(C)(C)C)[C@H](O)C(OC3=O)[C@]64[C@@]12O` (stereo partly specified) [Ginkgolide C], the cell viability turned out to be 0.969.

Compound `C/C=C/c1cc(OC)c(OC)cc1OC` [alpha-Asarone] came in with a cell viability of 0.92.

In the case of `NC[C@H](CC(=O)O)c1ccc(Cl)cc1` [(R)-baclofen], the cell viability stood at 1.07.

`NCCc1c[nH]c2ccccc12` [Tryptamine] returned a cell viability of 1.12.

Regarding `NCCCNCCCN` [Bis(3-aminopropyl)amine], the cell viability came to 0.833.

On to `CCC(C)C(=O)O[C@@H]1[C@@H](OC(C)=O)[C@]2(C)[C@H](C(C)=O)CC[C@@]23O[C@]32CC[C@H]3C[C@@H](O[C@H]4C[C@@H](OC)[C@H](O[C@@H]5O[C@H](C)[C@@H](O)[C@@H](OC)[C@H]5O)[C@@H](C)O4)CC[C@]3(C)[C@@H]12` (stereo partly specified) [Tenacissoside H], for which the cell viability turned out to be 1.14.

The compound `CO[C@H]1C[C@H](O[C@H]2CC[C@]3(C)[C@H]4CC[C@]5(C)[C@@H](C6=CC(=O)OC6)CC[C@]5(O)[C@@H]4CC[C@]3(O)C2)O[C@H](C)[C@H]1O[C@@H]1O[C@H](CO)[C@@H](O)[C@H](O)[C@H]1O` [Periplocin] registered a cell viability of 0.443.

In the case of `CC(=O)O[C@H]1C[C@H](O[C@H]2[C@@H](O)C[C@H](O[C@H]3[C@@H](O)C[C@H](O[C@H]4CC[C@@]5(C)[C@H](CC[C@@H]6[C@@H]5C[C@@H](O)[C@]5(C)[C@@H](C7=CC(=O)OC7)CC[C@]65O)C4)O[C@@H]3C)O[C@@H]2C)O[C@H](C)[C@H]1O[C@@H]1O[C@H](CO)[C@@H](O)[C@H](O)[C@H]1O` [Lanatoside C], the cell viability came out at 0.49.

Compound `NCC(CC(=O)O)c1ccccc1` (stereo unspecified) [Phenibut] showed a cell viability of 1.03.

`COc1ccc2c(c1O)-c1c(OC)c(OC)cc3c1[C@H](C2)N(C)CC3` [(+)-Isocorydine hydrochloride] had a cell viability of 0.9.

As for `CCC12C=CCN3CC[C@@]4(c5ccc(OC)cc5N(C)[C@H]4[C@@](O)(C(=O)OC)[C@@H]1OC(C)=O)[C@@H]32` (stereo partly specified) [Vindoline], the cell viability worked out at 1.1.

In the case of `N#CC(C#N)=Cc1ccc([N+](=O)[O-])c(O)c1`, the cell viability amounted to 1.05.

The compound `C[C@H]1CCC/C=C/[C@@H]2C[C@H](O)C[C@H]2[C@H](O)/C=C/C(=O)O1` [Brefeldin A] gave a cell viability of 0.0894.

The compound `C[C@H]1C(=O)O[C@@H]2CCN3CC=C(COC(=O)[C@](C)(O)[C@]1(C)O)[C@H]23` [Monocrotaline] gave a cell viability of 0.941.

`C[N+]1([O-])[C@@H]2CC(OC(=O)[C@H](CO)c3ccccc3)C[C@H]1[C@@H]1O[C@@H]12` (stereo partly specified) [Scopolamine N-oxide HBr] registered a cell viability of 1.07.

As for `C[C@@H]1CCC=C2C(=O)C[C@H]3OOC(C)(C)[C@H]3[C@]21C` [Nardosinone], the cell viability amounted to 0.941.

Consider `COc1ccc2c(c1)[nH]c1c(C)nccc12` [Harmine], for which the cell viability worked out at 0.801.

As to `Nc1ncnc2c1ccn2[C@@H]1O[C@H](CO)[C@@H](O)[C@H]1O` [Tubercidin], the cell viability is 0.389.

Consider `CC(=O)Nc1ccc(OC[C@](C)(O)C(=O)Nc2ccc([N+](=O)[O-])c(C(F)(F)F)c2)cc1` [Andarine], for which the cell viability is 0.917.

On to `C[C@H](CS(C)(=O)=O)n1ccc2c(C(F)(F)F)c(C#N)ccc21`, for which the cell viability amounted to 1.09.

Compound `O=P(O)(NCCCl)NCCCl` [Palifosfamide] returned a cell viability of 1.17.

In turn, `Cc1c(N[C@@H](c2nnc(-c3ccc(C#N)cc3)o2)[C@H](C)O)ccc(C#N)c1Cl` [Testolone] registered a cell viability of 1.21.

`C[C@]12CC[C@H](O)C[C@H]1CC[C@@H]1[C@@H]2CC[C@]2(C)[C@@](O)(c3ccoc3)CC[C@]12O` [Rostafuroxin]: the cell viability was determined as 0.988.

With `C[C@]12CC[C@H](O)C[C@@H]1CC[C@@H]1[C@@H]2CC[C@]2(C)C(=O)CC[C@@H]12` [Epiandrosterone], the cell viability was 0.814.

Regarding `C[C@]12CC[C@H](O)C[C@H]1CC[C@@H]1[C@@H]2CC[C@]2(C)[C@@H](c3ccc(=O)oc3)CC[C@]12O` [Bufalin], the cell viability came out at 0.101.

Turning to `C[C@]12CC[C@H](O)C[C@H]1CC[C@@H]1[C@@H]2CC[C@]2(C)[C@@H](c3ccc(=O)oc3)C[C@H]3O[C@]132` [Resibufogenin], the cell viability was determined as 1.07.

Regarding `CC(=O)O[C@H]1[C@H]2O[C@]23[C@@H]2CC[C@@H]4C[C@@H](O)CC[C@]4(C)[C@H]2CC[C@]3(C)[C@H]1c1ccc(=O)oc1` [Cinobufagin], the cell viability is 0.142.

On to `Cc1c(C(=O)Nc2cccc(C(F)(F)F)c2)cc(-c2ccccc2)n1CCCN1CCOCC1`, for which the cell viability worked out at 0.946.

`Cc1ccccc1-n1c(Cn2cnc3c(N)ncnc32)nc2cccc(C)c2c1=O` registered a cell viability of 1.07.

In turn, `C=C1C2CC3(C1O)C1CC4C5(C)CCC(O)C4(C1N(CC)C5)C3CC2=O` (stereo unspecified) [Napellonine] yielded a cell viability of 0.931.

Compound `CCO[C@H]1O[C@@H]2O[C@@]3(C)CC[C@H]4[C@H](C)CC[C@@H]([C@H]1C)[C@@]24OO3` [Arteether] registered a cell viability of 0.856.

Regarding `CC(=O)OC(C)(C)/C=C/C(=O)[C@](C)(O)[C@H]1[C@H](O)C[C@@]2(C)[C@@H]3CC=C4[C@H](C[C@H](O)C(=O)C4(C)C)[C@]3(C)C(=O)C[C@]12C` [Cucurbitacin B], the cell viability turned out to be 0.146.

The compound `COc1ccc2c(c1OC)CN1CCc3cc4c(cc3C1C2)OCO4` (stereo unspecified) [Tetrahydroberberine THB] showed a cell viability of 1.01.

Consider `CC[C@@]1(O)C(=O)OCc2c1cc1n(c2=O)Cc2cc3ccccc3nc2-1` [(S)-(+)-Camptothecin], for which the cell viability turned out to be 0.36.

With `CCc1c2c(nc3ccccc13)-c1cc3c(c(=O)n1C2)COC(=O)[C@]3(O)CC` [7-Ethylcamptothecin], the cell viability turned out to be 0.361.

`COc1ccc(/C=C/C=C2C(=O)NC(=O)NC2=O)cc1` showed a cell viability of 0.972.

For the compound `N#C/C=C1/C=C[C@@H](O)[C@H](O)[C@H]1O[C@@H]1O[C@H](CO)[C@@H](O)[C@H](O)[C@H]1O` [Griffonin], the cell viability was determined as 0.984.

Compound `Clc1ccc([C@]23CNC[C@H]2C3)cc1Cl` [Amitifadine hydrochloride] registered a cell viability of 1.06.

In turn, `CC(=O)O[C@H]1CC[C@H]2[C@@H]3CCC4=CC(=O)CCC4=C3C=C[C@]12C` [Trenbolone acetate] displayed a cell viability of 1.15.

For `N#C[C@H](O[C@@H]1O[C@H](CO[C@@H]2O[C@H](CO)[C@@H](O)[C@H](O)[C@H]2O)[C@@H](O)[C@H](O)[C@H]1O)c1ccccc1` [Amygdalin], the cell viability is 0.879.

The compound `N#Cc1nn(-c2c(Cl)cc(C(F)(F)F)cc2Cl)c(N)c1[S+]([O-])C(F)(F)F` (stereo unspecified) [Fipronil] had a cell viability of 0.905.

`CC1=C[C@H]2[C@@]3(O)[C@H](C)[C@@H](O)[C@]4(O)[C@H]([C@@H]3C=C(CO)C[C@]2(O)C1=O)C4(C)C` [Phorbol]: the cell viability was 0.999.

The compound `O=C(/C=C/c1ccccc1)OC[C@H]1O[C@@H](O[C@@H]2OC=C[C@H]3[C@H](O)[C@@H]4O[C@]4(CO)[C@@H]23)[C@H](O)[C@@H](O)[C@@H]1O` [Picroside I] came in with a cell viability of 1.06.

The record behind these values is the supplement of paper PMC10600219.
